Data on 35 compounds can be found in PubChem BioAssay.

Active and inactive are the calls of the source.

A short description of this test: basal S. cerevisiae growth modulation, no modifier, primary screen, OD600, strain BY4716, 24 h, basal condition (AID 1173). Particulars: OD600, 24 h, higher = more signal, called active from +8 up or from −8 down.
For the compound `C=CCN1C(=O)[C@@]2(O[C@@H](CCO)[C@H]([Si](C)(C)c3ccc(OC)cc3)[C@H]2C)c2cc(NC(=O)[C@H](C)O)ccc21`, the z-score was -2.34 (inactive).

As for `COC(=O)[C@@]1(Cc2ccc(OC)cc2)[C@H]2c3cc(C(=O)N4CCCC4)n(CCF)c3C[C@H]2CN1C(=O)c1ccccc1`, the z-score was 1.1 (inactive).

For `O=C1N(Cc2ccccc2)c2ccccc2[C@H]2OC(c3ccc(OCCCO)cc3)=N[C@@]12CCS(=O)(=O)c1ccccc1`, the z-score is 1.21 (inactive).

As for `CC(=O)NCCCC[C@@H]1NC(=O)[C@@H]2C[C@H](C(=O)NCCCC[N+](C)(C)C)[C@H](c3cccc(OCCO)c3)N2C1=O`, the z-score was 1.41 (inactive).

Consider `COCCCNC(=O)[C@@]1(Cc2ccccc2I)c2ccccc2C(=O)N(Cc2ccccc2Cl)[C@H]1c1ccc(CO)cc1`, for which the z-score is -1 (inactive).

As to `COCCCNC(=O)[C@@]1(Cc2ccccc2CN=[N+]=[N-])N=C(c2ccc(OCCCO)cc2)O[C@H]1c1ccccc1N=[N+]=[N-]`, the z-score was -0.255 (inactive).

In the case of `NCCCCCCNC(=O)[C@H]1C[C@H]2C(=O)N3CCC[C@H]3C(=O)N2[C@H]1c1ccc(O)cc1`, the z-score was -0.438 (inactive).

With `C=C(/C(=C/C[C@@H](OC(=O)c1ccncc1)c1cccc(OCCO)c1)c1cc(C(=O)OC)ccc1OC)C(C)C`, the z-score is -0.243 (inactive).

Turning to `CN1C(=O)C2C=CC(C(O)COCc3ccccc3)N(Nc3ccccc3)C2C1=O` (stereo not given), the z-score is -0.396 (inactive).

Regarding `C=C[C@@H](O)[C@H]1CC(c2ccccc2)=NO1`, the z-score was -2.38 (inactive).

Turning to `COC(=O)[C@@]1(Cc2ccc(OC)cc2)[C@H]2c3cc(C(=O)N(C)C)n(CCF)c3C[C@H]2CN1C(=O)c1ccccc1`, the z-score is 2 (inactive).

For `C=CCC(OC(C)=O)[C@@H]1[C@@H](N(Cc2ccc(-c3cccc(C(F)(F)F)c3)o2)C(=O)c2cccc3ccccc23)c2cc(OCCCO)ccc2N1C(=O)c1ccc(-c2ccccc2)cc1` (stereo not given in full), the z-score was -0.0033 (inactive).

As for `COc1cc(NN2C(C(O)c3ccc(I)cc3)C=CC3C(=O)N(C)C(=O)C32)cc(OC)c1OC` (stereo not given), the z-score was 0.643 (inactive).

Turning to `C=CCC(OC(C)=O)[C@@H]1[C@@H](N(Cc2cccc3ccccc23)C(=O)Cc2ccc(F)cc2)c2cc(OCCCO)ccc2N1C(=O)Cc1ccc(OC)cc1` (stereo not given in full), the z-score was -1.61 (inactive).

As for `C=CCOC(=O)[C@@H]1[C@H]2C(=O)O[C@H](c3ccccc3)[C@H](c3ccccc3)N2[C@H](c2ccc(OCCOC(=O)[C@H]3C[C@H]4C(=O)N[C@@H](Cc5ccccc5)C(=O)N4[C@H]3c3cccc(OCCO)c3)cc2)[C@@]12C(=O)Nc1ccc(I)cc12`, the z-score was -0.215 (inactive).

With `CC(C)c1ccc(NN2C(C(O)c3cccs3)C=CC3C(=O)N(c4ccccc4)C(=O)C32)cc1` (stereo not given), the z-score was -2.27 (inactive).

Take `CC1CC/C=C\[C@H]2OC34C=CCN(Cc5ccccc5)C(=O)[C@H]3N(CCO)C(=O)[C@@H]4C2C(=O)O1` (stereo not given in full): the z-score is -0.73 (inactive).

As to `COCCOC(=O)N1C(=O)[C@@]2(c3cc(C#CC4(O)CCCCCC4)ccc31)[C@H](C(=O)N1CCc3cc(OC)c(OC)cc3C1)[C@H]1C(=O)O[C@H](c3ccccc3)[C@H](c3ccccc3)N1[C@@H]2c1ccccc1OCCO`, the z-score was 1.96 (inactive).

For the compound `COc1ccc([Si](C)(C)[C@H]2[C@H](CC(=O)N3CCC[C@H]3CO)O[C@@]3(C(=O)N(Cc4ccc(N5C(=O)c6cccc7cccc5c67)cc4)c4ccccc43)[C@@H]2C)cc1`, the z-score was 0.147 (inactive).

On to `C=C(C(=O)CC[C@H](OC(=O)c1cccnc1)c1ccc(OCCO)cc1)C(C)C`, for which the z-score is -0.303 (inactive).

In the case of `COC(=O)[C@@]1(Cc2ccccc2)[C@H]2c3cc(C(=O)N4CCCC4)n(CCO)c3C[C@H]2CN1C(=O)c1ccccc1`, the z-score was 0.192 (inactive).

Turning to `C=CCNC(=O)[C@H]1[C@@H]2C(=O)O[C@@H](c3ccccc3)[C@@H](c3ccccc3)N2[C@@H](c2ccc(OCCO)cc2)[C@]12C(=O)N(C(=O)OCCOC)c1ccc(C#CC3=CCCCC3)cc12`, the z-score was 0.567 (inactive).

As for `O=C1C2C=CC(C(O)c3cccc4ccccc34)N(Nc3ccccc3)C2C(=O)N1c1ccccc1` (stereo not given), the z-score is -3.11 (inactive).

Consider `Cc1ccc(S[C@]2(C(=O)O)CC(=O)N(C3CCCCC3)[C@@H]2c2ccc(CO)cc2)cc1`, for which the z-score is -1.74 (inactive).

As to `CC(=O)NCCCC[C@@H]1NC(=O)[C@H]2C[C@@H](C(=O)NCCCCCN)[C@@H](c3cccc(OCCO)c3)N2C1=O`, the z-score is -1.74 (inactive).

With `C=C(CCCC)/C(=C/C[C@@H](OC(=O)c1ccncc1)c1ccccc1OCCO)c1cc(C(=O)OC)ccc1OC`, the z-score is 0.0793 (inactive).

Turning to `C=CC[C@]1(C(=O)N2CCOCC2)N=C(c2ccc(OCCCO)cc2)O[C@H]1c1ccccc1CN=[N+]=[N-]`, the z-score was -0.33 (inactive).

For `C=C(C)[C@@H]1CC=C(C(O)C2C=CC3C(=O)N(C4CCCCC4)C(=O)C3N2Nc2ccc(OC)cc2)CC1` (stereo not given in full), the z-score is 0.702 (inactive).

As for `CC1(C)[C@@H]2CC(C(O)C3C=CC4C(=O)N(c5ccccc5)C(=O)C4N3Nc3ccccc3F)=C[C@@H]1C2` (stereo not given in full), the z-score is -0.393 (inactive).

As to `[N-]=[N+]=NCc1ccccc1[C@H]1OC(c2ccc(OCCCO)cc2)=N[C@@]1(Cc1ccccc1N=[N+]=[N-])C(=O)N1CCCCC1`, the z-score is -0.707 (inactive).

As to `CC(C)N1CC=CC23O[C@@H]4C=CCOC(=O)[C@@H]4[C@H]2C(=O)N(CCCCCCO)[C@@H]3C1=O` (stereo not given in full), the z-score is 0.562 (inactive).

Turning to `CN1C(=O)C2C=CC(C(O)C3CCCCC3)N(N(c3ccccc3)c3ccccc3)C2C1=O` (stereo not given), the z-score was 0.495 (inactive).

Regarding `CC(C)(C)OC(=O)CC[C@]1(C(=O)O)COC(c2ccc(OCCCO)cc2)=N1`, the z-score is 0.167 (inactive).

`O=C1O[C@H](c2ccccc2)[C@H](c2ccccc2)N2[C@H]1[C@@H](C(=O)N1CCN(c3ncccn3)CC1)[C@]1(C(=O)Nc3ccc(C#CCCO)cc31)[C@H]2c1ccc(OCCO)cc1`: the z-score is 1.01 (inactive).

Consider `CN1C(=O)C2C=CC(C(O)c3cccc4ccccc34)N(NC(=O)OC(C)(C)C)C2C1=O` (stereo not given), for which the z-score was -3.8 (inactive).
